# In PubChem BioAssay AID504333 (National Center for Advancing Translational Sciences (NCATS), 2011):
# About 16,000 (4.4%) of roughly 360,000 compounds were called active. Entries that show only a call come without a potency. Another 9% or so got no clear call; they are omitted. The sample holds actives, similar compounds and a random draw of the others, so the mix is not that of the screen. The call rests on the fitted dose curve; in most records, active means well fitted inhibition curve with a large enough effect; inconclusive means small, poorly fitted or top-dose-only effect; inactive means no such curve, though single readings can be large or run the other way.
# Target: Bromodomain adjacent to zinc finger domain protein 2B (Homo sapiens) (UniProt Q9UIF8)
# Assay: qHTS Assay for Inhibitors of BAZ2B; further: nearly all actives have a fitted effect of over 60% in size
# Conditions: AlphaScreen BAZ2B-H3K14Ac peptide displacement; series mostly up to 114 µM
# Procedure, shortened: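 Complex of BAZ2B and biotin-H3K14Ac (50 nM apiece) forms over 30 min at RT, then faces library compounds up to 110 uM for another 30 min; AlphaScreen beads added, 20 min dark incubation, luminescence read.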
# Potency means the concentration at half of the fitted maximal effect.
# Sequence of Bromodomain adjacent to zinc finger domain protein 2B (Homo sapiens) (Q9UIF8 whole entry, looked up, the tested form may be a part): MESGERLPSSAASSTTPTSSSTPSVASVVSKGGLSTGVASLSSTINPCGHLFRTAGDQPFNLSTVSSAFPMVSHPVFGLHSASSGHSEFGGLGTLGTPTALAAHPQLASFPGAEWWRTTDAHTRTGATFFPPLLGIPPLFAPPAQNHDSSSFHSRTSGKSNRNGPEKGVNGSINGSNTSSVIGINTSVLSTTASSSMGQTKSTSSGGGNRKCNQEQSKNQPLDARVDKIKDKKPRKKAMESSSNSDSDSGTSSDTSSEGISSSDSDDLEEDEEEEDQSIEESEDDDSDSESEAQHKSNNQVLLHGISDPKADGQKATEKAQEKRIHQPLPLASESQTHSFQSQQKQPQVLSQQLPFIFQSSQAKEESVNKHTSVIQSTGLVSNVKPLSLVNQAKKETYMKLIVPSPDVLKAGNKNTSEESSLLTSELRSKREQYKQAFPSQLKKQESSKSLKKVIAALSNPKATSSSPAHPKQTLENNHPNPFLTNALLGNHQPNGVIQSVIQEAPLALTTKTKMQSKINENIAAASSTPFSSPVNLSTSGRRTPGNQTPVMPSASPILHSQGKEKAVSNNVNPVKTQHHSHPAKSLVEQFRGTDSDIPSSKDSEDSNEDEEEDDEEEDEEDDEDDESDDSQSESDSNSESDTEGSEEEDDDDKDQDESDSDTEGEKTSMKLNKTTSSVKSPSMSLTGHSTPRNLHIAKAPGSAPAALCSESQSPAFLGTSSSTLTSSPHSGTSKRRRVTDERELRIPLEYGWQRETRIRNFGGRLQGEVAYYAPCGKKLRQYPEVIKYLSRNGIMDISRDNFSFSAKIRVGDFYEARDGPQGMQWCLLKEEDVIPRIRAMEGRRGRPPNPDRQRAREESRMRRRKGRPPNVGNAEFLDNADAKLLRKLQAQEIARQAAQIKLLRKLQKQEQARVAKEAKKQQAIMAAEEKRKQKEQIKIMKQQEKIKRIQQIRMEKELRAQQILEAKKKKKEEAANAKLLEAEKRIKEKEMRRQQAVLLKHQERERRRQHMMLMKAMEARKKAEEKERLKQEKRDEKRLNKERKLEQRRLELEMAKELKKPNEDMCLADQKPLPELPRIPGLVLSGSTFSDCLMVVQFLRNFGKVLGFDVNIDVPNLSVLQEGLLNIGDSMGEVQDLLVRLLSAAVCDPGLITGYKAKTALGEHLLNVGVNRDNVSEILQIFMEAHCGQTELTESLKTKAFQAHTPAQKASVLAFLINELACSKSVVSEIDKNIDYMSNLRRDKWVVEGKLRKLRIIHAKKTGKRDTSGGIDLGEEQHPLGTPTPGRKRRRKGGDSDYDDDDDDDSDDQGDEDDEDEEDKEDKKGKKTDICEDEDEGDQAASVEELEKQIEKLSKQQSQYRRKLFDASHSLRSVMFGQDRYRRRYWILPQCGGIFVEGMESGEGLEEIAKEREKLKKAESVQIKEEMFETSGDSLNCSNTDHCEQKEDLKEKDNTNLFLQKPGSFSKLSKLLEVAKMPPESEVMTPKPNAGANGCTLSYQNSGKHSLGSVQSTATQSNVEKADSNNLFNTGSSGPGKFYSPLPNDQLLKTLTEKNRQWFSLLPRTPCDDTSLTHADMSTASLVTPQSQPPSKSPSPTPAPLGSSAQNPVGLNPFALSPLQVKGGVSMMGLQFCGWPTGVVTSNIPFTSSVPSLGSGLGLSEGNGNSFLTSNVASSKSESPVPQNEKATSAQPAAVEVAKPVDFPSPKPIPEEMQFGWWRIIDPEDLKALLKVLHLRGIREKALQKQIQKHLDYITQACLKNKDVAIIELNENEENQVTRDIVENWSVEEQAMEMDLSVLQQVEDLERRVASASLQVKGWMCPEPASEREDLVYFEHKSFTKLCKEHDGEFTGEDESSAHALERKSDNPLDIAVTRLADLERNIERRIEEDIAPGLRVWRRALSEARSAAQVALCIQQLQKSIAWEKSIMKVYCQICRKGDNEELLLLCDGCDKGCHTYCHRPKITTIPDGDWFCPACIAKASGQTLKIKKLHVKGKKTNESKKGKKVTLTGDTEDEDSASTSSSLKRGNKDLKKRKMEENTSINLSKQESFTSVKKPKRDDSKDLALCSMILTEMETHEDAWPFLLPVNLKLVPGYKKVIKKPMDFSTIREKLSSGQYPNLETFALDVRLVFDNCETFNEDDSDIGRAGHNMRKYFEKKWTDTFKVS
row,Structure (SMILES),Potency
1,CC(C)(C)c1ccc(C(=O)NCC(c2ccco2)S(=O)(=O)c2ccc(F)cc2)cc1 (configuration not stated),inactive
2,COc1ccc(NC(=O)c2ccc3nc(CCc4ccccc4)oc3c2)c(OC)c1,inactive
3,COc1ccc(N2CCN(C(=O)/C(C#N)=C/c3ccccc3)CC2)cc1,50.1 µM (active)
4,CC(C)(C)c1ccc(S(=O)(=O)N2CCN(C(=O)c3cc(-c4ccc(Br)cc4)n[nH]3)CC2)cc1,inactive
5,Cc1ccccc1NC(=O)Cn1cc(C(=O)c2cccs2)c2ccccc21,inactive
6,Cc1cc(C(=O)NNC(=S)Nc2ccccc2C)cs1,inactive
7,O=C1CC(c2ccccc2)=NN1c1ccc([N+](=O)[O-])cc1,25.1 µM (active)
8,COc1cccc(C(=O)NC(=O)Nc2ccc(-c3cc(C(F)(F)F)nn3-c3ccccc3)cc2)c1,inactive
9,CCC(=O)N1N=C(c2ccc(OC)cc2)CC1c1cn(-c2ccccc2)nc1-c1cccs1 (configuration not stated),inactive
10,COc1cc(/C=C2\C(=N)N3N=C(CC(=O)N4CCOCC4)SC3=NC2=O)cc(OC)c1OC,inactive
11,CC(=O)c1cccc(Nc2ccc3cc(S(=O)(=O)N4CCC(C)CC4)ccc3n2)c1,inactive
12,Cc1cc(OCCCN2CCN(Cc3ccccc3)CC2)ccc1[N+](=O)[O-],17.8 µM (active)
13,CCNS(=O)(=O)c1ccc(NC(=O)CSc2nc(-c3ccco3)cc(C(F)(F)F)n2)cc1,inactive
14,COc1cccc(C(=O)Nc2ccc(N3CCN(C(=O)c4ccco4)CC3)cc2)c1,inactive
15,Cc1ccc(-c2c[n+](CC(=O)Nc3ccccc3)c3n2CCC3)cc1,inactive
16,Cc1ccccc1CSc1nc2c([nH]c3ccccc32)c(=O)n1C,inactive
17,COc1ccc(NC(=O)Cn2c(=O)n(CCC(C)C)c(=O)c3cccnc32)cc1Cl,inactive
18,COc1cccc(N2CCN(S(=O)(=O)c3ccc4c(c3)CCCN4C(C)=O)CC2)c1,inactive
19,Cc1nn(C(C)C(=O)Nc2ccc(C(C)C)cc2)c(=O)c2c1sc1ccccc12 (configuration not stated),inactive
20,Cc1cc(=O)n2[nH]c(-c3sccc3-n3c(C)ccc3C)cc2n1,50.1 µM (active)
21,Nc1ccc(-c2nnc(-c3ccccc3)o2)cc1,inactive
22,CCc1ccc(S(=O)(=O)Nc2cc3c(C(=O)OCc4ccccc4)c(C)oc3c3ccccc23)cc1,inactive
23,COc1cc(/C=N/NC(=O)c2cc(C)n(-c3ccc(F)cc3)c2C)cc(OC)c1O,inactive
24,COc1ccccc1CNC(=O)CCn1c(=O)c2ccccc2n(CC(=O)Nc2ccc(Br)cc2F)c1=O,inactive
25,Cc1c(-c2cccc(NC(=O)C(C)(C)C)c2)nc2ncccn12,inactive
26,COc1ccc(S(=O)(=O)c2c(Nc3cccc(Cl)c3)sc(C(=O)c3ccccc3)c2N)cc1,inactive

row,Structure (SMILES),Potency
1,COc1cccc(NC(=O)CSC2=Nc3ccccc3C3=NC(CC(=O)NC4CCCCC4)C(=O)N23)c1 (configuration not stated),inactive
2,CCN(CC)c1nn2c(=O)c(C(=O)NCCc3ccccc3)cnc2s1,inactive
3,COc1ccc(Cn2c(C(=O)O)c(CNCc3cccc(OC)c3)c3ccc(C)cc32)cc1,inactive
4,Cn1c(COc2ccc(Cl)cc2)nc2ccccc2c1=O,50.1 µM (active)
5,S=C(NCCc1ccccc1)Nc1ccccc1,inactive
6,O=C(CSCc1ccc(Cl)cc1)N1CCN(Cc2ccc3c(c2)OCO3)CC1,inactive
7,Cc1ccc2cccc(NC(=O)c3cccc4ccccc34)c2n1,inactive
8,COc1ccc(C(=O)/C=C/c2ccc(OC3CSC3)cc2)cc1,inactive
9,CCNCCC(=O)N1c2ccccc2Sc2ccc(NC(=O)OCC)cc21,inactive
10,COc1ccc(NC(=O)c2sc3nc[nH]c(=O)c3c2C)cc1,inactive
11,O=C(CN1C(=O)COc2ccc(S(=O)(=O)N3CCOCC3)cc21)N1CCN(c2cccc(Cl)c2)CC1,inactive
12,COc1ccc(NC(=O)[C@H](NC(=O)[C@@H]2Cc3ccccc3CN2)c2ccccc2)cc1,inactive
13,COc1ccc(OCCn2ccnc2C)cc1,56.2 µM (active)
14,O=C(c1ccco1)N1CCN=C1SCc1cccc(Cl)c1,inactive
15,Cn1c(=O)c2c(nc(SCC(=O)Nc3ccc(F)cc3)n2Cc2ccccc2)n(C)c1=O,inactive
16,CCC(=O)Nc1ccccc1-c1nc2ccccc2n(CC(=O)Nc2ccc(C)c(C)c2)c1=O,inactive
17,CN(C)c1ccc(C(CNS(=O)(=O)c2cc(F)ccc2F)N2CCOCC2)cc1 (configuration not stated),inactive
18,O=C(Cc1ccc(Cl)cc1)NC(=S)Nc1ccccc1O,inactive
19,Cc1cc2c(cc1S(=O)(=O)CCC(=O)Nc1ccc(OC(F)(F)F)cc1)OCC(=O)N2,inactive
20,CC(C)(C)OC(=O)N1CCC(c2c(C(=O)N3CCN(c4cccc(Cl)c4)CC3)cnn2-c2cccc(Cl)c2)CC1,inactive
21,CC(C)(C)OC(=O)N/N=C/c1cn(-c2ccccc2)nc1-c1cccnc1,inactive
22,O=C(Nc1ccc(-n2ccnc2P(=O)(O)c2ccccc2)cc1)c1ccccc1Br,44.7 µM (active)
23,Fc1ccc(N2CCN(Cc3cnc(Oc4ccc(Br)cc4)s3)CC2)cc1,inactive
24,Cc1ccc(S(=O)(=O)N(CC(=O)Nc2ccc(Cl)cc2Cl)c2ccccc2C)cc1,inactive
25,CC(CNC(=O)c1nnc(Cc2cccc(F)c2)o1)c1ccccc1 (configuration not stated),inactive
26,Cc1ccc(-n2c(=O)c3cccnc3n2CC(=O)NCc2ccc(F)cc2)cc1C,inactive

row,Structure (SMILES),Potency
1,Cc1[nH]c2ccccc2c1C(c1ccccc1)c1cccs1 (configuration not stated),inactive
2,O=C(Nc1nc(-c2ccco2)c(-c2ccco2)s1)c1ccco1,44.7 µM (active)
3,Cc1ccc(-c2nnc(Nc3ccc(OCC(N)=O)cc3)c3ccccc23)cc1S(=O)(=O)NCC1CCCO1 (configuration not stated),inactive
4,CSc1nc(-c2ccccc2Cl)nc2c1Cc1c(CO)cnc(C)c1O2,inactive
5,CCOc1cc(C(=O)O)ccc1OCCOc1ccccc1,inactive
6,Cc1oc2c(C)c3oc(=O)c(CC(=O)N[C@@H](CC(C)C)C(=O)N[C@@H](Cc4ccccc4)C(=O)O)c(C)c3cc2c1C,35.5 µM (active)
7,Cc1ccc(Nc2nnc(-c3ccc(C)c(S(=O)(=O)N4CCCCC4)c3)c3ccccc23)cc1,inactive
8,CCOc1cccc(CC(=O)N2CCc3c([nH]c4ccccc34)C2c2ccc(OC)cc2)c1OCC (configuration not stated),inactive
9,CCOC(=O)c1ccc(NC(=O)Cc2cccs2)cc1,inactive
10,Cc1cc(C(=O)NNC(=O)c2ccccc2O)c(C)o1,inactive
11,O=C1c2ccccc2C2=Nc3ccccc3SC(c3ccccc3F)C12 (configuration not stated),8.91 µM (active)
12,O=C(Nc1nnc(CCOCCOCCc2nnc(NC(=O)c3ccco3)s2)s1)c1ccco1,inactive
13,CCCCNC(=O)C1CCCN(c2nnc(C)c3c(C)n(-c4ccc(Cl)cc4)nc23)C1 (configuration not stated),inactive
14,COc1ccc(/C=C(/CC(=O)Nc2ccc(C)cc2)c2nc3ccccc3s2)cc1,inactive
15,CCOC(=O)Nc1ccc2c(c1)N(C(=O)CN1CCN3CCCC3C1)c1ccccc1CC2 (configuration not stated),70.8 µM (active)
16,COc1ccc(C)cc1NC(=O)CCc1c(C)nn(-c2ccc(N3CCOCC3)nn2)c1C,inactive
17,O=C(Nn1cc(C(=O)N2CCN(c3ccccc3F)CC2)c2ccccc2c1=O)c1cnccn1,28.2 µM (active)
18,O=C(NNc1c2ccccc2nc2ccccc12)c1cc2ccccc2cc1O,8.91 µM (active)
19,OC(COCc1ccco1)CN1CCN(c2ccccc2)CC1 (configuration not stated),89.1 µM (active)
20,CCCN(CCC)C(=O)C(Cc1ccccc1)NS(=O)(=O)c1ccc2c(c1)c(=O)n(C)c(=O)n2C (configuration not stated),inactive
21,COc1ccc(OC)c(Nc2nc(-c3ccc(O)c(O)c3)cs2)c1,50.1 µM (active)
22,COCCNC(=O)c1ccc2c(c1)N=C(C)c1cc(C)ccc1S2,inactive
23,O=S(=O)(c1ccc(Br)cc1)c1nnn2c1nc(N1CCOCC1)c1sccc12,inactive
24,CCOCCCNc1nc(-c2ccccc2)nc2ccccc12,inactive
25,CC(C)Cn1c(C2CC(=O)N(c3ccccc3Cl)C2)nc2ccccc21 (configuration not stated),inactive
26,COc1ccc(C)cc1Nc1nc(-c2c(C)[nH]c3ccccc23)cs1,50.1 µM (active)

row,Structure (SMILES),Potency
1,Cc1cc2nn(-c3ccc(Cl)cc3)nc2cc1NC(=O)C(C)C,inactive
2,COc1ccccc1NC(=O)c1oc2ccccc2c1NC(=O)C(C)C,inactive
3,O=C(CSc1nc(Nc2ccc(F)c(F)c2)c2ccccc2n1)c1ccc(Cl)cc1,inactive
4,COc1cccc2cc(-c3nc(Cl)c4c5c(sc4n3)CC(C)CC5)c(=O)oc12 (configuration not stated),inactive
5,COc1ccc(CCNC(=O)c2ccc3c(c2)nc(C)n3-c2ccc(Br)cc2)cc1OC,inactive
6,COc1ccc(OC)c(-n2nnc(-c3nc(-c4cc(OC)c(OC)c(OC)c4)no3)c2C)c1,inactive
7,CC(C)=C(NC(=O)c1ccccc1)C(=O)N/N=C(\C)c1ccccc1O,inactive
8,Cc1ccc(Cn2c(=O)n(-c3ccc(C)cc3)c(=O)c3c2c2cc(C)ccc2n3C)cc1,inactive
9,Cc1cc(=O)n(C)c(=O)n1CCCNc1ccccc1,50.1 µM (active)
10,O=C(COc1ccccc1)NCc1ccc2c(c1)CCN2C(=O)c1ccc(F)cc1,inactive
11,CCCn1c(NCc2ccc(N(CC)CC)cc2)nc2ccccc21,39.8 µM (active)
12,COc1ccc(CC(=O)NCCc2sc3nc(-c4ccc(OC)cc4)nn3c2C)cc1,inactive
13,COc1ccc(Cl)cc1NC(=O)CSc1nc(-c2cccs2)cc(C(F)(F)F)n1,inactive
14,Cc1cccc(Cc2c(C)nc3nc(SCc4ccccc4Cl)nn3c2C)c1,inactive
15,COc1ccccc1CNC(=O)c1ccc(CS(=O)(=O)c2ccccc2)o1,inactive
16,COC(=O)c1ccc(/C=N/N2C(C)CCCC2C)cc1 (configuration not stated),56.2 µM (active)
17,COc1ccccc1CNC(=O)NCc1noc2ccc(C)cc12,inactive
18,CCn1c(SCC(=O)c2ccc3ccccc3c2)nnc1-c1cccs1,inactive
19,COC(=O)c1cc(C(=O)NC(C)C2CC3CCC2C3)cc([N+](=O)[O-])c1 (configuration not stated),inactive
20,CCOc1cccc2sc(N3CCN(C(=O)C4CC4)CC3)nc12,inactive
21,CC(CCCc1ccccc1)NC(=O)c1nn(-c2ccc(Cl)cc2)nc1CO (configuration not stated),inactive
22,O=C1/C(=C/c2cccs2)SC(=S)N1C1CCS(=O)(=O)C1 (configuration not stated),22.4 µM (active)
23,Cc1ccc(N2CCN(c3ccc(C)cc3)C2c2ccccn2)cc1,50.1 µM (active)
24,CCCc1cc(=O)n2[nH]c(NCc3ccc(CC)cc3)nc2n1,inactive
